Compound activity (PubChem BioAssay)
Only some compounds are listed: those with a hit (about 6.2% of all), similar ones and a draw of the others.
FMDV inh – High Throughput Screening for Foot and Mouth Disease Virus Antivirals; 410,000 tested, 1.2% active; Potency, µM (series often up to 57.9 µM), for inactives: at the top dose activity change, negative = inhibition, usual class: inhibitors; AID 1159524, 2015; FMDV antiviral cell-based qHTS; calls by dose curve; tested in HEK293T cells; further: read-out not given here; potency means the concentration at half of the fitted maximal effect; nearly all actives have a fitted effect of over 45% in size
Lassa entry inh – qHTS for Inhibitors of binding or entry into cells for Lassa Virus; Potency, µM (titrated, usually from 37.9 µM), inactives show top-dose activity change, negative = inhibition, most hits filed as inhibitors; AID 540256, 2011; 300,000 tested, 1.2% active; Lassa virus pseudotype entry inhibition, cell reporter; calls by dose curve; tested in HEK293 cells; further: potency means the concentration at half of the fitted maximal effect; nearly all actives have a fitted effect of over 50% in size
Marburg entry inh – qHTS for inhibitors of binding or entry into cells for Marburg Virus; Marburg virus pseudotyped entry inhibition, cell reporter; Potency, µM (titrated, usually from 37.8 µM), inactives show at the highest dose activity change, negative = inhibition, most hits filed as inhibitors; 300,000 tested, 1.8% active; AID 540276, 2011; calls by dose curve; tested in HEK293 cells; further: potency means the concentration at half of the fitted maximal effect
HCMV inh – qHTS Assay for inhibitors of the human cytomegalovirus (HCMV). 410,000 tested, 4.5% active. HFF cells, HCMV-luciferase reporter, 72 h; stronger effect = lower value. activity change, negative = inhibition, % at 57.5 µM; in the data active means activity change below about -60%; inconclusive means no clear call, values can overlap the other calls; inactive means above about -39%
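Inhibition of viral replication was scored as loss of reporter luminescence in HFFs infected with HCMV-luciferase (MOI 1 PFU/cell) for 72 h; compounds tested at 2 doses, normalized to buffer and Salinomycin controls.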
An asterisk follows results filed as active; u = inconclusive; x = no result shown; [ ] = remark or other dose. On the % scale 0 is the no-effect control and ±100 the full control effect.

SMILES	FMDV inh	Lassa entry inh	Marburg entry inh	HCMV inh
CCOC(=O)N1CCN(C2=C(NS(=O)(=O)c3ccc(Br)cc3)C(=O)c3ccccc3C2=O)CC1	25.9%	x	x	-27.2
CCOc1ccc2ncc(S(=O)(=O)c3ccc(C)cc3)c(N3CCC4(CC3)OCCO4)c2c1	-21.9%	u	u	-89.8*
Cc1nc2scc(C)n2c(=O)c1S(=O)(=O)Nc1cccc(C(F)(F)F)c1	33.5%	-6.4%[46.1 µM]	3.2%[46.1 µM]	-7.8
C[C@H](N)C(=O)NC[C@H]1O[C@@H](n2cnc3c(N)ncnc32)[C@H](O)[C@@H]1O	-22.2%	x	x	-74.6*
COc1ccc(/C(O)=C2/C(=O)C(=O)N(CCN(C)C)C2c2ccc(OC)c(OC)c2)c(C)c1 (stereo unspecified)	-14.0%	-2.8%	5.1%	-71.1*
O=C(Nc1ccc(Br)cc1)c1cccc(OC(=S)N2CCOCC2)c1	u	u	u	-76.8*
CCCCCCCC#Cc1ccccc1C=NS(=O)c1ccc(C)cc1 (stereo unspecified)	x	x	4.1%[14.2 µM]	x
Cc1nnc(NC(=O)c2nc(SCc3ccccc3F)ncc2Cl)s1	-23.5%	-0.6%[46.1 µM]	-11.5%[46.1 µM]	30.9
Cc1c(C(=O)N2CCCC(c3ccccc3)C2)sc2ncnc(NCCc3ccccn3)c12 (stereo unspecified)	-11.7%	x	x	x
CCS(=O)(=O)N1CCc2cc(OC)c(OC)cc2C1	13.7%	14.6%	-0.4%	33.9
CCCNS(=O)(=O)c1cccc(C(=O)NC2CCCc3ccccc32)c1 (stereo unspecified)	4.9%	18.3µM*	1.4%	15.0
O=C(Nc1cccc(F)c1)c1ccc(Br)o1	51.9%	3.6%	u	-96.9*
NCC(=O)Nc1ccc(Cl)cc1C(=O)c1ccc[nH]1	-3.3%	x	x	-65.8*
O=C1/C(=C/N(C(=O)c2ccco2)c2ccc(Br)cc2)Sc2ccccc21	11.2µM*	u	u	x
COCCCNc1nc(-c2ccc(Cl)cc2)nc2ccccc12	-26.7%	u	11.2µM*	33.3
COCC(=O)Nc1cc(C(=O)N2CCCC(C(N)=O)C2)cc2nc(-c3ccccc3)n(C)c12 (stereo unspecified)	-5.9%	x	x	x
CCOC(=O)[C@]12Cc3c(cc(OC)c(OC)c3OC)[C@H]1N(Cc1ccccc1)C(=O)c1ccccc12	-5.0%	x	x	1.9
CC1C=CCC2C(=O)N(c3cccc(C(=O)NCCc4ccccc4)c3)C(=O)C12 (stereo unspecified)	-12.1%	x	x	-61.0*
CCOC(=O)C1CCCN(C(=O)c2cc3nc(-c4ccc5c(c4)OCO5)cc(C(F)(F)F)n3n2)C1 (stereo unspecified)	35.5µM*	u	u	-22.7
COc1cc(C(=O)NCC(c2cccs2)N(C)C)cc(Cl)c1OC(C)C (stereo unspecified)	29.6%	u	-37.8%	-61.2*
CC(C)c1ccc(NC(=O)c2cnc3sc(N4CCOCC4)nn3c2=O)cc1	u	-14.9%[46.1 µM]	x	-24.9
O=C(COc1ccccc1[N+](=O)[O-])OCC(=O)N1CCC(Cc2ccccc2)CC1	-13.2%	13.0%	u	33.2
CN(C)C(=O)Cn1c(SCC(=O)NCc2ccc3c(c2)OCO3)nc2ccccc21	-3.7%	17.3%	4.1%	1.4
CCOC(=O)c1ccccc1NC(=O)NCc1cccn1Cc1ccc(F)cc1	-18.7%	u	u	-11.2
NC(=O)c1c(NC(=O)CS(=O)(=O)c2ccc(Cl)cc2)sc2c1CCCC2	0.0%	13.0%[46.1 µM]	x	0.0
SMILES	FMDV inh	Lassa entry inh	Marburg entry inh	HCMV inh
Cc1cccc(NS(=O)(=O)c2ccc3c(c2)CCN3C(=O)C2CC2)c1C	-10.3%	-2.9%[46.1 µM]	u	-34.2
Cc1cc(C(=O)C(C)OC(=O)c2ccc(NC(=O)CC#N)cc2)c(C)n1-c1ccc(OC(F)F)cc1 (stereo unspecified)	0.0%	14.1µM*	u	u
COc1ccccc1/C=C(/C(=O)OCC(=O)Nc1ccccc1C)c1ccccc1	u	u	0.0%	-61.7*
O=C(Nc1nc(-c2ccc(S(=O)(=O)N3CCCCCC3)cc2)cs1)c1cccs1	10µM*	-12.4%	u	-10.0
CC(C)(C)n1nnnc1C(c1cc2ccccc2o1)N(Cc1ccccc1)Cc1ccccc1 (stereo unspecified)	u	x	x	-86.8*
Cc1ccc(CNC(=O)Cn2ccn(-c3ccc(C)c(C)c3)c(=O)c2=O)cc1	41.0%	-1.0%[46.1 µM]	x	u
COc1cc(C(=O)Oc2ccccc2/C=N/NC(=O)c2ccc(C)c(Cl)c2)cc(OC)c1OC	9.2%	u	u	-104.1*
NC(=S)N1OC[C@@H]2COc3ccc4ccccc4c3[C@@H]21	-0.5%	5.1%	u	-67.5*
COC(=O)C1=C(C)N(Cc2ccccc2)C(=NCC2CC2)NC1c1cccc(C(F)(F)F)c1 (stereo unspecified)	x	x	11.4%[14.2 µM]	x
Cc1ccc2nc(N3CCN(c4cccc(Cl)c4)CC3)c(-n3nc(C)cc3C)nc2c1	-18.4%	-2.8%[46.1 µM]	u	2.9
CC(=O)c1ccc(N2CCN(c3ccc(C(F)(F)F)cn3)CC2)cc1	-27.3%	2.6%	-3.3%	u
Cc1ccc(C)c(/C=C/C(=O)c2ccccc(=O)c2O)c1	u	u	u	-101.2*
COc1ccc(OCc2cc(C(=O)N(C)CCC3CCOCC3)no2)c(Cl)c1	-3.2%	x	x	11.7
CN(CCO)c1cc(Sc2nc3ccccc3s2)c2nonc2c1[N+](=O)[O-]	22.4µM*	u	u	-104.1*
CCOc1ccc2c(ccc(/C=C/c3cc(C)c4cccnc4c3O)[n+]2C)c1	u	u	15.8µM*	x
COc1cc2cc(CNc3ccccc3)c(=O)n(CC(=O)Nc3cccc(Cl)c3C)c2cc1OC	31.5%	13.7%[46.1 µM]	x	40.4
Cc1cc(Cl)c(S(=O)(=O)N2CCCCCC2)cc1OCC(=O)NC1CCCCC1	-3.6%	-5.3%	-16.8%	u
CCOc1ccc(N/C=C/C(=O)c2ccccc2)c([N+](=O)[O-])c1	-84.6%	1.12µM*	u	1.0
Cc1ccc(NC(=O)c2cc3ccccc3o2)nc1	u	5.01µM*	u	53.0
COc1cccc([C@H]2Oc3ccc(OC)cc3C(=NO[C@@H](C)c3cn([C@H](CO)Cc4ccccc4)nn3)[C@H]2O)c1	x	x	5.1%[14.2 µM]	x
CCC(=O)N1CCc2cc(Br)cc(S(=O)(=O)CCC(=O)NCc3ccc(F)cc3)c21	-11.9%	u	-5.6%[46.1 µM]	-4.8
CC(C)(C)n1nnnc1CN(Cc1ccco1)Cc1cc2cc3c(cc2[nH]c1=O)OCO3	0.0%	-12.7%	-2.6%	-64.8*
O=[N+]([O-])c1ccc2nc(-c3ccncc3)[nH]c2c1	49.5%	x	x	71.6
COc1ccccc1-c1nc2c(c(SCC(=O)Nc3ccccc3F)n1)Cc1c(CO)cnc(C)c1O2	-21.0%	1.4%[46.1 µM]	x	-19.6
CC(=O)c1cccc(NC(=O)C2Cc3c(-c4ccc(Cl)cc4)ccnc3O2)c1 (stereo unspecified)	35.5µM*	x	x	x
CCC1CCCCN1S(=O)(=O)c1ccc(NC(=O)c2nc(S(C)(=O)=O)ncc2Cl)cc1 (stereo unspecified)	31.6µM*	u	8.91µM*	-112.8*
N=C(N)c1ccc(OCCCCCOc2ccc(C(=N)N)cc2)cc1	u	u	u	-88.6*
